Molecules are shown by their SMILES. “And” between values parts separate entries of the source, which are not always exact repeats. Equal values may be shown once. Results filed as inconclusive are left out. A call without a number means that no potency is given here. The source made the active and inactive calls. Calls follow the shape of the dose curve; as a rule, active = well fitted cell-killing curve with a large enough effect in the repeat runs; inconclusive = weak or mixed curves, or effect the other way; inactive = flat fitted curve, though single readings scatter.
Potency is read from the fitted curve at half-maximal effect.

The assay can be described thus: qHTS RealTime-Glo MT Cell Viability Assay in HEK293 cells - 24 hour (AID 1224886). Also: nearly all actives have a fitted effect of over 50% in size. The settings on record: RealTime-Glo luminescence; series mostly up to 76.8 µM. From the text:
National Center for Advancing Translational Sciences [NCATS]
NIH Chemical Genomics Center [NCGC]
U.S. Environmental Protection Agency [EPA]
National Institutes of Environmental Health Sciences [NIEHS]
National Toxicology Program [NTP]
U.S. Food and Drug Administration [FDA]
Measure of cell viability is critical in the cell-base assay. Analysis of cell viability is necessary for the characterization of cell responses to cytotoxic drugs and environmental stress. A RealTime-Glo MT Cell Viability Assay to monitor cell viability in real time of continues cell culture during 40 hours of compound treatment was used to screen Tox21 10K library compounds in Hek293 cells. The RealTime-Glo MT Cell Viability Assay is a nonlytic, homogeneous, bioluminescent method to measure cell viability in real time using a simple, plate-based method. The assay involves adding NanoLuc luciferase and a cell-permeant prosubstrate to cells in culture. Viable cells reduce the proprietary prosubstrate to generate a substrate for NanoLuc luciferase. This substrate diffuses from cells into the surrounding culture medium, where it is rapidly used by the NanoLuc Enzyme to produce a luminescent signal. The signal correlates with the number of viable cells, making the assay well suited for cytotoxicity studies.
Tox21 Assay Protocol Summary:
The mixture of Hek293 cell suspension and reagents were dispensed at 600cells/6 ul/well in 1536-well tissue culture treated black solid bottom plates using a Multidrop dispenser. After the assay plates were incubated at a 37 C/5% CO2 incubator for 5 hours, 23 nL of compounds dissolved in DMSO, positive and negative controls was transferred to the assay plate by a pintool work station. The plates were incubated at 37 C for 40 hours. The luminescence intensity were measured at 0h, 8h, 16h, 24h, 32h and 40h time points using ViewLux plate reader during compound treatment.
As to `CC(C)(C)c1cc(C(C)(C)C)c(O)c(C(C)(C)C)c1`, the Potency entry is “inactive”.

For the molecule `CCC(CO)(CO)COCC(CC)(CO)CO`, the Potency result was “inactive”.

As for `CC1=CC(=O)c2ccccc2C1=O`, the Potency was 15.5 µM (active).

On to `Cc1cc(Cc2cc(C)cc(C(C)(C)C)c2O)c(O)c(C(C)(C)C)c1`, for which the Potency was 12.4 µM (active) and 15.5 µM (active).

With `O=C(O[C@@H]1Cc2c(O)cc(O)cc2O[C@@H]1c1cc(O)c(O)c(O)c1)c1cc(O)c(O)c(O)c1`, the Potency was 10.6 µM (active).

Take `NC(N)=Nc1nc(CSCC/C(N)=N/S(N)(=O)=O)cs1`: the Potency result is “inactive”.

Take `CC(=O)OCC1=C(C(=O)O)N2C(=O)[C@@H](NC(=O)Cc3cccs3)[C@H]2SC1`: the Potency entry is “inactive”.

On to `Oc1ccc(Cl)cc1Cc1cc(Cl)ccc1O`, for which the Potency was 22.3 µM (active) and 43.6 µM (active).

As for `COC(=O)c1cccc(C(=O)OC)c1`, the Potency result was “inactive”.

For the molecule `CC1COC(=O)O1` (stereo not given), the Potency entry was “inactive”.

For `CC(=O)OCCOCCOCCOC(C)=O`, the Potency result is “inactive”.

Consider `O`, for which the Potency entry is “inactive”.

With `CCCCCCC(O)CCCCCCCCCCC(=O)O` (stereo not given), the Potency entry was “inactive”.

For `CC[C@@H](N)CO`, the Potency entry is “inactive”.

With `C[N+]1([O-])CCOCC1`, the Potency result is “inactive”.

With `O=C1OC2(c3ccc(O)cc3Oc3cc(O)ccc32)c2ccccc21`, the Potency entry was “inactive”.

For `O=C(Cl)c1cccc(C(=O)Cl)c1`, the Potency result was “inactive”.

In the case of `Cc1c(O)cccc1C(=O)N[C@@H](CSc1ccccc1)[C@H](O)CN1C[C@H]2CCCC[C@H]2C[C@H]1C(=O)NC(C)(C)C`, the Potency is 21.3 µM (active).

For `CC(C)(c1ccccc1)c1ccc(Nc2ccc(C(C)(C)c3ccccc3)cc2)cc1`, the Potency entry was “inactive”.

Turning to `Nc1nc2ccccc2[nH]1`, the Potency result is “inactive”.

As to `Cc1cc(OCCOCC[N+](C)(C)Cc2ccccc2)ccc1C(C)(C)CC(C)(C)C`, the Potency is 12.2 µM (active) and 8.49 µM (active).

As for `CCOC(=O)C(C)C(C)=O` (stereo not given), the Potency entry is “inactive”.

In the case of `CC(C)(O)CCC(C)(C)O`, the Potency result is “inactive”.

With `CCN(CC)C(=O)Nc1ccc(OCC(O)CNC(C)(C)C)c(C(C)=O)c1` (stereo not given), the Potency result was “inactive”.

Turning to `Cc1occc(=O)c1OC(=O)C(C)C`, the Potency result was “inactive”.

For the molecule `CC(C)CCCCCCc1ccc(O)cc1`, the Potency is 4.44 µM (active).

On to `COc1nc(C)nc(Cl)c1NC1=NCCN1`, for which the Potency result is “inactive”.

In the case of `c1ccc2c(c1)-c1cccc3c1c-2cc1ccccc13`, the Potency result is “inactive”.

Regarding `CCC(=O)/C=C/C1C(C)=CCCC1(C)C` (stereo not given), the Potency entry was “inactive”.

For the molecule `O=C(O)c1cccc(C(=O)O)c1`, the Potency entry was “inactive”.

In the case of `O=C(OCc1ccccc1)c1ccc(O)cc1`, the Potency result is “inactive”.

As to `CC[C@]1(O)C[C@@H]2CN(CCc3c([nH]c4ccccc34)[C@@](C(=O)OC)(c3cc4c(cc3OC)N(C)[C@H]3[C@@](O)(C(=O)OC)[C@H](OC(C)=O)[C@]5(CC)C=CCN6CC[C@]43[C@@H]65)C2)C1`, the Potency was 0.0043 µM (active).

Consider `CCOc1ccc2c(c1)C(C)=CC(C)(C)N2`, for which the Potency entry was “inactive”.

On to `Oc1c(Cl)cc(Cl)c(Cl)c1Cc1c(O)c(Cl)cc(Cl)c1Cl`, for which the Potency was 3.88 µM (active).

For `Cc1ccc(S(=O)(=O)Oc2ccc(N=Nc3ccc(-c4ccc(N=Nc5c(O)ccc6cc(S(=O)(=O)O)cc(S(=O)(=O)O)c56)c(C)c4)cc3C)cc2)cc1`, the Potency entry was “inactive”.

`CCOc1ccccc1C(N)=O`: the Potency result was “inactive”.

Consider `CCC(C)(Oc1ccc(C2(c3ccc(OC(C)(CC)C(=O)O)cc3)CCCCC2)cc1)C(=O)O` (stereo not given), for which the Potency result is “inactive”.

As for `O=C1NCC2(CCN(CCc3ccccc3)CC2)O1`, the Potency entry was “inactive”.

Turning to `CC(C)(C)NCC(O)c1cc(O)cc(O)c1` (stereo not given), the Potency entry is “inactive”.

For the molecule `O=C(O)Cn1cnnn1`, the Potency result was “inactive”.

The record behind these values is PubChem BioAssay (Tox21).
